Data taken from publication PMC7862700, “An all-to-all approach to the identification of sequence-specific readers for epigenetic DNA modifications on cytosine”.

Columns and labels:
Experiment in all cases: DAPPL (digital affinity profiling via proximity ligation, sequencing); 10 mM Tris-HCl pH 7.5, 50 mM NaCl, 1 mM DTT, 4% glycerol, room temperature, 30 min; GST-TFs on glutathione beads, 16-mer random dsDNA library, 0.1% formaldehyde crosslink after washing; high values mean tight binding
FLI1 = biological target: T1, FLI1 (Homo sapiens, UniProt Q01543 1-452); conditions: protein: recombinant; tags: N-terminal GST; dsDNA, one strand shown
T1 sequence: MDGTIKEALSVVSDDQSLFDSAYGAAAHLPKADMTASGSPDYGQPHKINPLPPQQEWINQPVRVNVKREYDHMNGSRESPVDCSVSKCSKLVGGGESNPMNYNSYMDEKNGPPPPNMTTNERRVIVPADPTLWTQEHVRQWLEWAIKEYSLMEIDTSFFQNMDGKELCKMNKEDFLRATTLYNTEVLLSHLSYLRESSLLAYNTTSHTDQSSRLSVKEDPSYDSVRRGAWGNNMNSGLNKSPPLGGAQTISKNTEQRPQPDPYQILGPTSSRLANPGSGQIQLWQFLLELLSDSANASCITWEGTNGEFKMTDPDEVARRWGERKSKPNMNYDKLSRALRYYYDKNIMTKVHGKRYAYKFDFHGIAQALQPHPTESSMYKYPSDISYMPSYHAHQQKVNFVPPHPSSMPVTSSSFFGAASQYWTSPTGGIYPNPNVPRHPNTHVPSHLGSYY
In short: (§1)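 A tag-only sample was pooled with DNA-barcoded human transcription factors that had been expressed in yeast as GST fusions and captured on glutathione beads. The pools were incubated for 30 min at room temperature with 200 nmole of a random double-stranded 16-mer DNA library in Tris/NaCl/DTT/glycerol buffer, then washed, crosslinked with 0.1% formaldehyde, proximity-ligated (BsaI/T4 ligase, 1 h, 37 °C), PCR-amplified and sequenced on an Illumina NextSeq500. Binding signal is each hexamer's read frequency for a factor divided by its frequency for the tag-only sample.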

ELK1 = biological target: T2, ELK1 (Homo sapiens, UniProt P19419 1-428); conditions: protein: recombinant; tags: N-terminal GST; dsDNA, one strand shown
T2 sequence: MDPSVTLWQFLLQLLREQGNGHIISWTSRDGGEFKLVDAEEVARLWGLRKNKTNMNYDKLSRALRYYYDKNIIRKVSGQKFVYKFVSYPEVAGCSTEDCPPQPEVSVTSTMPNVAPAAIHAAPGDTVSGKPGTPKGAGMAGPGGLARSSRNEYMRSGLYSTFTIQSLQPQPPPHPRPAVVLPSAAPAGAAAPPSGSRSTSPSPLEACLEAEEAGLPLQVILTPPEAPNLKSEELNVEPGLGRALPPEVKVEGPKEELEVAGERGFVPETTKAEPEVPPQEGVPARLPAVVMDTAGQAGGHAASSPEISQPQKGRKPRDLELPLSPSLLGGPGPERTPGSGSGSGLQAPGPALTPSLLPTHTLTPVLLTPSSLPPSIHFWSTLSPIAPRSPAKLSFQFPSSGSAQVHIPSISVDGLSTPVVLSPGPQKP
In short: as §1

GABPA = biological target: T3, GABPA (Homo sapiens, UniProt Q06546 1-454); conditions: protein: recombinant; tags: N-terminal GST; dsDNA, one strand shown
T3 sequence: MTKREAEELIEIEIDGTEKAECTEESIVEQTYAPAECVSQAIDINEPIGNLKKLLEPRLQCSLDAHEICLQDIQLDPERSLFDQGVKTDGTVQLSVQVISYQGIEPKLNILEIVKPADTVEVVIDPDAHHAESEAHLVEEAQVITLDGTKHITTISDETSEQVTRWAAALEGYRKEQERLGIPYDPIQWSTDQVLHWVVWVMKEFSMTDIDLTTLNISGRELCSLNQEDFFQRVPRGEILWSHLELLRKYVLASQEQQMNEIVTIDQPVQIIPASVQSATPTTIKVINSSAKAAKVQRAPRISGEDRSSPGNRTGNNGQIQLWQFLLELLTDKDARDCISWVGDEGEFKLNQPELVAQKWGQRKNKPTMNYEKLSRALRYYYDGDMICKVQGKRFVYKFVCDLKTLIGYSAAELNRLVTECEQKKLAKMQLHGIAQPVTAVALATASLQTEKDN
In short: as §1

ERG = biological target: T4, ERG (Homo sapiens, UniProt P11308 1-479); conditions: protein: recombinant; tags: N-terminal GST; dsDNA, one strand shown
T4 sequence: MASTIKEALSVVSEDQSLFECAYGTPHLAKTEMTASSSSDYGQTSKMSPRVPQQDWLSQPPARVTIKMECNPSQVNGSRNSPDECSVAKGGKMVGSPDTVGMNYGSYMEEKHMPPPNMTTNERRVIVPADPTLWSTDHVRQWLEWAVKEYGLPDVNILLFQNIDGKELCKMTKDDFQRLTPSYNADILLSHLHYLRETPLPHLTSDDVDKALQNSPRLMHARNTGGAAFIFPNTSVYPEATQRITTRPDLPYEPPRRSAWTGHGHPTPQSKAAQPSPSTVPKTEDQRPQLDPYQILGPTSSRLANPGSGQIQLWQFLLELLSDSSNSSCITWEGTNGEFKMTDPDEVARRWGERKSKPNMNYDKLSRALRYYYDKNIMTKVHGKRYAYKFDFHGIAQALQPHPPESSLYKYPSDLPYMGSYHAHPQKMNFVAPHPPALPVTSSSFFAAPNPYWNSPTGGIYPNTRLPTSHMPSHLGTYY
In short: as §1

ELF1 = ELF1 (Homo sapiens, UniProt P32519 1-619); conditions: protein: recombinant; tags: N-terminal GST; dsDNA, one strand shown
In short: as §1

EHF = biological target: T5, EHF (Homo sapiens, UniProt Q9NZC4 1-300); conditions: protein: recombinant; tags: N-terminal GST; dsDNA, one strand shown
T5 sequence: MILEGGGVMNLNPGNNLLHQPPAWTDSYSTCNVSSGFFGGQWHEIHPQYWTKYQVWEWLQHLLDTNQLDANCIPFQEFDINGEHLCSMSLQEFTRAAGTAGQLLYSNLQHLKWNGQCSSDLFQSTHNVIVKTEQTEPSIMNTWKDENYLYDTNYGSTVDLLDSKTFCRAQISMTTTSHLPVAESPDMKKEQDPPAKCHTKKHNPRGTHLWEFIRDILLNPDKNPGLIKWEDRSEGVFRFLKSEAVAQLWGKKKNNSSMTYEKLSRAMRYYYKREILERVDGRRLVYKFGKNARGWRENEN
In short: as §1

SPI1 = SPI1 (Homo sapiens, UniProt P17947 1-270); conditions: protein: recombinant; tags: N-terminal GST; dsDNA, one strand shown
In short: as §1

SPIB = SPIB (Homo sapiens, UniProt Q01892 1-262); conditions: protein: recombinant; tags: N-terminal GST; dsDNA, one strand shown
In short: as §1

ELK3 = biological target: T6, ELK3 (Homo sapiens, UniProt P41970 1-407); conditions: protein: recombinant; tags: N-terminal GST; dsDNA, one strand shown
T6 sequence: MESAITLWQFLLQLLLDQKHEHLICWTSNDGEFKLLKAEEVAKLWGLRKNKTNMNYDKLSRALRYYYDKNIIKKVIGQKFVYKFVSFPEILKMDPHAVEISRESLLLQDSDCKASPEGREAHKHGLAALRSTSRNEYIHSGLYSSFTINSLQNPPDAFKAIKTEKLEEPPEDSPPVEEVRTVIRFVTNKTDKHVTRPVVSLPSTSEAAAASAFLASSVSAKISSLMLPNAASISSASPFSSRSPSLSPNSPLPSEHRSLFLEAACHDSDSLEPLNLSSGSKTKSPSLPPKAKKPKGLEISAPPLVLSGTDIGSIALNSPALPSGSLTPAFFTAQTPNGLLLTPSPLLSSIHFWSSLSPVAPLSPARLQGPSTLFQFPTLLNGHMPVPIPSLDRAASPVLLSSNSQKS
In short: as §1

FEV = biological target: T7, FEV (Homo sapiens, UniProt Q99581 1-238); conditions: protein: recombinant; tags: N-terminal GST; dsDNA, one strand shown
T7 sequence: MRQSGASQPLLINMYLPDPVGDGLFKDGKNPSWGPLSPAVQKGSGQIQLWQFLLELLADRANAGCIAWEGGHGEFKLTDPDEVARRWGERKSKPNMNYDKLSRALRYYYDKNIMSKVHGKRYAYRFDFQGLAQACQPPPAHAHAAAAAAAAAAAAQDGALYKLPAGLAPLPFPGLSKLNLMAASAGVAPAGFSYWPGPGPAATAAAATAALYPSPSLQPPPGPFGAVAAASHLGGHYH
In short: as §1

ETV5 = ETV5 (Homo sapiens, UniProt P41161 1-510); conditions: protein: recombinant; tags: N-terminal GST; dsDNA, one strand shown
In short: as §1

HSF1 = HSF1 (Homo sapiens, UniProt Q00613 1-529); conditions: protein: recombinant; tags: N-terminal GST; chain copies: 3; dsDNA, one strand shown
In short: as §1

SPIC = biological target: T8, SPIC (Homo sapiens, UniProt Q8N5J4 1-248); conditions: protein: recombinant; tags: N-terminal GST; dsDNA, one strand shown
T8 sequence: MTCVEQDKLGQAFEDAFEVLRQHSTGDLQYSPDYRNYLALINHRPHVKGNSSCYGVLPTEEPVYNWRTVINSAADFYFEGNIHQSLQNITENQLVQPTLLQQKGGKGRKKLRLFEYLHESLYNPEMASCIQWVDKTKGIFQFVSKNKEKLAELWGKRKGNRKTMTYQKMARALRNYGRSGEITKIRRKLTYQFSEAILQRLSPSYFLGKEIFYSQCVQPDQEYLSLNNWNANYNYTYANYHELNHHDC
In short: as §1

ELF4 = ELF4 (Homo sapiens, UniProt Q99607 1-663); conditions: protein: recombinant; tags: N-terminal GST; dsDNA, one strand shown
In short: as §1

ELK4 = biological target: T9, ELK4 (Homo sapiens, UniProt P28324-2 1-405); conditions: protein: recombinant; tags: N-terminal GST; dsDNA, one strand shown
T9 sequence: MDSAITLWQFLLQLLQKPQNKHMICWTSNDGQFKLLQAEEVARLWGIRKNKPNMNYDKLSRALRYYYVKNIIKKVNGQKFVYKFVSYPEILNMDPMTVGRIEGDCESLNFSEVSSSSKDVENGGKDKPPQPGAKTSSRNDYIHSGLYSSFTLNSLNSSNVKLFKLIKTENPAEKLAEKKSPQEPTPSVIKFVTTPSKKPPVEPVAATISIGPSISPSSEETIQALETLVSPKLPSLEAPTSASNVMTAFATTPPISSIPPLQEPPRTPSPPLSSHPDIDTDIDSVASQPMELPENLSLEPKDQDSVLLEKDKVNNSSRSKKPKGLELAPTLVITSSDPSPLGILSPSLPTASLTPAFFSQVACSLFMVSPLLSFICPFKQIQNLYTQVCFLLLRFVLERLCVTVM
In short: as §1

ETV2 = biological target: T10, ETV2 (Homo sapiens, UniProt O00321 1-342); conditions: protein: recombinant; tags: N-terminal GST; dsDNA, one strand shown
T10 sequence: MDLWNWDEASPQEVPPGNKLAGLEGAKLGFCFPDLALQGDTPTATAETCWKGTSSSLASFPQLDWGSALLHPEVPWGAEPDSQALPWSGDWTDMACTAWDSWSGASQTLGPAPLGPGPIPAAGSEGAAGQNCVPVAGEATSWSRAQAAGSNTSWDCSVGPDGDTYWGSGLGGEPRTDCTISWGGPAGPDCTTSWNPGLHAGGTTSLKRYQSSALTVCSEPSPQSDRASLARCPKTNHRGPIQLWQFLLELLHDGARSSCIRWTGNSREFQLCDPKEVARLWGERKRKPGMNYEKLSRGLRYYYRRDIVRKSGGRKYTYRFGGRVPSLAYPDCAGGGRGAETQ
In short: as §1

ELF3 = biological target: T11, ELF3 (Homo sapiens, UniProt P78545 1-371); conditions: protein: recombinant; tags: N-terminal GST; dsDNA, one strand shown
T11 sequence: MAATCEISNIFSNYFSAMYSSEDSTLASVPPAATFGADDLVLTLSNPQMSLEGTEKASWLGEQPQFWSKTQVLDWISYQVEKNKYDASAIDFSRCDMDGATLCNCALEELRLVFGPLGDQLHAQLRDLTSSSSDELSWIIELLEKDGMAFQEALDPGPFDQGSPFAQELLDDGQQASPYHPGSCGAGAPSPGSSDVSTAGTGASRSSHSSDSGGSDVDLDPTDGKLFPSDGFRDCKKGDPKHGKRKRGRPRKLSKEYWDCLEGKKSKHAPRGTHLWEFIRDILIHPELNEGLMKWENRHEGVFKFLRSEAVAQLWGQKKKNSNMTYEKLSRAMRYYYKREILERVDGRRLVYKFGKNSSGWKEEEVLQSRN
In short: as §1

CRX = CRX (Homo sapiens, UniProt O43186 1-299); conditions: protein: recombinant; tags: N-terminal GST; dsDNA, one strand shown
In short: as §1

ETV1 = ETV1 (Homo sapiens, UniProt P50549 1-477); conditions: protein: recombinant; tags: N-terminal GST; dsDNA, one strand shown
In short: as §1

ETV1, sequence (P50549 whole entry): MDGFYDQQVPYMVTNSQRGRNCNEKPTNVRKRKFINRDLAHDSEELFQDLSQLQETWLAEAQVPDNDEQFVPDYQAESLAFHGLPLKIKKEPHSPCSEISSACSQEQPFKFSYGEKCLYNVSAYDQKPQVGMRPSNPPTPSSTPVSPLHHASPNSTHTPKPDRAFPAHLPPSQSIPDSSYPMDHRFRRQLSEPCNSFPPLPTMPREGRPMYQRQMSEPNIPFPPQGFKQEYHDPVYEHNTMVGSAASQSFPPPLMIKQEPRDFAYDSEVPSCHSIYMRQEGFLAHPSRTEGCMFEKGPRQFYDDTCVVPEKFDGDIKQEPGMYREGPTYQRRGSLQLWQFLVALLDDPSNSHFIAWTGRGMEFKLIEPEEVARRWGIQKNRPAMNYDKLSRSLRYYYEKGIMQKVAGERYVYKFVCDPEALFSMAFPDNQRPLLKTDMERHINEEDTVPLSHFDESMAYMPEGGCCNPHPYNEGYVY
ELF4, sequence (Q99607 whole entry): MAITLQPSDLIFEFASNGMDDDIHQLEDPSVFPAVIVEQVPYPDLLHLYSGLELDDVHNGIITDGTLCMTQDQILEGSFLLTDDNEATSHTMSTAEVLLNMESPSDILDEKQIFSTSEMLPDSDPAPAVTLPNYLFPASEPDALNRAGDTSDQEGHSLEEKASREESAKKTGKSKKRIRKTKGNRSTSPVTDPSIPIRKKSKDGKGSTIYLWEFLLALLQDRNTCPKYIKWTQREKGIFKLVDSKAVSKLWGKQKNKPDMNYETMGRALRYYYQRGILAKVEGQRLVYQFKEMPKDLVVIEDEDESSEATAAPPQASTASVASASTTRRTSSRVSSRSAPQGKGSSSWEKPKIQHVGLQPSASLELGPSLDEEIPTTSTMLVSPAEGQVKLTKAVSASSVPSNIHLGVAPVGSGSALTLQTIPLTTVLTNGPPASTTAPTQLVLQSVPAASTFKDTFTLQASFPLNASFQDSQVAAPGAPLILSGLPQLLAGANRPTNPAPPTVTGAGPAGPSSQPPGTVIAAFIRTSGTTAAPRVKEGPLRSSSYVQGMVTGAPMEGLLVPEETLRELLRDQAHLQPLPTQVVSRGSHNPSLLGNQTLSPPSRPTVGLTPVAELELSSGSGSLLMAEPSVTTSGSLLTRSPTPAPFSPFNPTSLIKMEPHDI
ELF1, sequence (P32519 whole entry): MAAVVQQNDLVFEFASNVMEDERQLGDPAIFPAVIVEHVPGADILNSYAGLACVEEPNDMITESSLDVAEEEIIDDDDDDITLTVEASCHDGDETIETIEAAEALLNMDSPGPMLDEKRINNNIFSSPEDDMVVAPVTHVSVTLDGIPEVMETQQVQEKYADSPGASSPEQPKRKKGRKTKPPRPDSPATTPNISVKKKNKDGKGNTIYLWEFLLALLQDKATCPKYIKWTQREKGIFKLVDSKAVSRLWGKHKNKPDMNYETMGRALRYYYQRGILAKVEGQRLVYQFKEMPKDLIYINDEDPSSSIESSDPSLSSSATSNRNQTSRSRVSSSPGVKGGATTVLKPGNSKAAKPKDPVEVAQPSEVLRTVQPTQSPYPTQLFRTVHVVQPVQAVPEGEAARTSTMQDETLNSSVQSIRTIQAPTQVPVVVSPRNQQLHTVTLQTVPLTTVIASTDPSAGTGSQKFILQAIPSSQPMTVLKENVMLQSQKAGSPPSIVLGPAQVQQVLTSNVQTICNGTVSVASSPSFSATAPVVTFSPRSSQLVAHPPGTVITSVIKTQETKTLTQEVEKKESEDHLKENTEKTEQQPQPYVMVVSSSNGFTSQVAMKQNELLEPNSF
ETV5, sequence (P41161 whole entry): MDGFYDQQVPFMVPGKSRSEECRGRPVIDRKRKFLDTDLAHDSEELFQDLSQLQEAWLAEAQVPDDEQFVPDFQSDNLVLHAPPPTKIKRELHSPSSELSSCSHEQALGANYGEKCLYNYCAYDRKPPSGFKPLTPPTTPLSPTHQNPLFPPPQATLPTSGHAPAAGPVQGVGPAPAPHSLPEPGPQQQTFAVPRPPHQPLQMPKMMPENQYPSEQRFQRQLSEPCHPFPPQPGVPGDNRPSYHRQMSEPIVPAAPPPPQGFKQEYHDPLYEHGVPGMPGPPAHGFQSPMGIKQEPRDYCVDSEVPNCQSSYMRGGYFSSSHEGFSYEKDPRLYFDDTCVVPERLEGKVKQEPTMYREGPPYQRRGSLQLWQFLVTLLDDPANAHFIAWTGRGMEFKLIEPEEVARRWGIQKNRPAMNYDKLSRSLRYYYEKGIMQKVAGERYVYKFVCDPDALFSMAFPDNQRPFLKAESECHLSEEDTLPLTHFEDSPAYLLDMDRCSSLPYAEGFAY
SPIB, sequence (Q01892 whole entry): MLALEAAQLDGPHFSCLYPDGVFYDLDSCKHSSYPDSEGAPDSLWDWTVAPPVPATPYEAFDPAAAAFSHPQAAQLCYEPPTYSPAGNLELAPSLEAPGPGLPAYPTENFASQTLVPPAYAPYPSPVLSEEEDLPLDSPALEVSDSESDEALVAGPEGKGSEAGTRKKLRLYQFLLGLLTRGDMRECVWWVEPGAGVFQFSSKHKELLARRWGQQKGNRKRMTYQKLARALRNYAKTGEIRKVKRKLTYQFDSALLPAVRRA
CRX, sequence (O43186 whole entry): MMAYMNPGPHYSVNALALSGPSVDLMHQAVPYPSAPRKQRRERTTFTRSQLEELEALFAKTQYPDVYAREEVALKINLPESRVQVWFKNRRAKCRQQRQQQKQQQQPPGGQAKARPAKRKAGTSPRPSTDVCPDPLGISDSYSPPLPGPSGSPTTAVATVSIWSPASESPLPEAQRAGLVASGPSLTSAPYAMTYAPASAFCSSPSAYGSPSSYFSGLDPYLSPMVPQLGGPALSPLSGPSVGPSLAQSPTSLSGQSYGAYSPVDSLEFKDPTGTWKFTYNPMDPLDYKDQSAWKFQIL
HSF1, sequence (Q00613 whole entry): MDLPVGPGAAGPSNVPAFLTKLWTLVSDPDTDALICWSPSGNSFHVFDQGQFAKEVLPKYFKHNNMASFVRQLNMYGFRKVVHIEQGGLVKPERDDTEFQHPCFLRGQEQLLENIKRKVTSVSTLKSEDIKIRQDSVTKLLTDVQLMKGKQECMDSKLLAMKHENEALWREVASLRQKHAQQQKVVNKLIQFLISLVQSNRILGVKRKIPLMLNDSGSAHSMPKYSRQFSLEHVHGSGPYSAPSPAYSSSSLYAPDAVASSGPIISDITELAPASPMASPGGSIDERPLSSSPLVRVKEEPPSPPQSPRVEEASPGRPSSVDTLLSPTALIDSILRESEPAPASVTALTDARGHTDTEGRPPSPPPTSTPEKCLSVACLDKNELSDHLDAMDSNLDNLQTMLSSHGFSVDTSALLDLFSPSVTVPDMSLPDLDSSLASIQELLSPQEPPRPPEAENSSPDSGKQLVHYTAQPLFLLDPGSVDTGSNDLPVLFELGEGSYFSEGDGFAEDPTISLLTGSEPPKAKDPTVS

AACCTC
binding signal (FLI1): 1.22 fold enrichment (6-mer frequency, TF over GST control) | binding signal (ELK1): 1.27 fold enrichment (6-mer frequency, TF over GST control) | binding signal (GABPA): 1.28 fold enrichment (6-mer frequency, TF over GST control) | binding signal (ERG): 1.23 fold enrichment (6-mer frequency, TF over GST control) | binding signal (ELF1): 1.29 fold enrichment (6-mer frequency, TF over GST control) | binding signal (EHF): 1.2 fold enrichment (6-mer frequency, TF over GST control) | binding signal (SPI1): 1.2 fold enrichment (6-mer frequency, TF over GST control) | binding signal (SPIB): 1.19 fold enrichment (6-mer frequency, TF over GST control) | binding signal (ELK3): 1.23 fold enrichment (6-mer frequency, TF over GST control) | binding signal (FEV): 1.18 fold enrichment (6-mer frequency, TF over GST control) | binding signal (ETV5): 1.22 fold enrichment (6-mer frequency, TF over GST control) | binding signal (HSF1): 1.17 fold enrichment (6-mer frequency, TF over GST control) | binding signal (SPIC): 1.4 fold enrichment (6-mer frequency, TF over GST control) | binding signal (ELF4): 1.2 fold enrichment (6-mer frequency, TF over GST control) | binding signal (ELK4): 1.26 fold enrichment (6-mer frequency, TF over GST control) | binding signal (ETV2): 1.32 fold enrichment (6-mer frequency, TF over GST control) | binding signal (ELF3): 1.28 fold enrichment (6-mer frequency, TF over GST control) | binding signal (CRX): 1.11 fold enrichment (6-mer frequency, TF over GST control) | binding signal (ETV1): 1.24 fold enrichment (6-mer frequency, TF over GST control)
